Data taken from the supplement of paper PMC7335073.
The full ranking holds about 4,100 sequences; the median of “relative CpG methylation activity (normalised to average over all NNNCGNNN flanks)” is about 0.94, and the highest 2% start at about 1.9. Shown is part of a subset that was picked to be rich in the highest values.

Each sequence was assayed against DNMT3B catalytic domain (mouse) (UniProt O88509) (assay: relative CpG methylation activity (normalised to average over all NNNCGNNN flanks) (relative (1 = mean)); higher = more methylation of the central CpG). Details: system: in vitro, murine catalytic domain; CpG state: hemimethylated substrate pool; residues: 558-859.
DNMT3B catalytic domain (mouse), sequence (O88509 558-859): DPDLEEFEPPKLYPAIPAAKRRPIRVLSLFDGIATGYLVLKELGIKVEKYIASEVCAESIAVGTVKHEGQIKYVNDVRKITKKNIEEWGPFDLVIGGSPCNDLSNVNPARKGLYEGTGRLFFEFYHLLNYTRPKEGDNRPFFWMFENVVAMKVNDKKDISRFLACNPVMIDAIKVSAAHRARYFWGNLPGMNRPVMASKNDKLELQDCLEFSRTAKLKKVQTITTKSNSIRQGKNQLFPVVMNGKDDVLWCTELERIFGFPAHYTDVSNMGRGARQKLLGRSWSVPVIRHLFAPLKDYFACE
Experimental: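 Deep enzymology: a pool of dsDNA substrates with a central CpG flanked by 10 random nucleotides on each side was methylated by the murine DNMT3A or DNMT3B catalytic domain (0.8 mM SAM, 37 °C, 60 min). Methylation was then read out by hairpin ligation, bisulfite conversion and NGS. Values are the average methylation of each NNNCGNNN context (±3 flanks; the outer flanks are random and averaged over), normalised to the overall mean, so 1 = average activity.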

Row | Sequence | relative CpG methylation activity
1 | GTCCGATG | 1.16
2 | TATCGGCG | 1.79
3 | ACGCGTTG | 0.312
4 | GGCCGCGC | 0.361
5 | GTTCGGCA | 1.88
6 | AGGCGTGC | 0.175
7 | AGTCGTCA | 0.379
8 | ATACGGAC | 1.59
9 | TTACGAGG | 1.8
10 | TTCCGAGA | 1.6
11 | GGACGCGG | 0.51
12 | CATCGCGG | 0.514
13 | TTCCGAAG | 1.32
14 | AGTCGATC | 1.7
15 | AATCGGCA | 1.74
16 | TAGCGCCT | 0.72
17 | ACTCGGCT | 1.95
18 | ACTCGGCC | 1.62
19 | CTACGCTA | 1.47
20 | CTACGAAG | 1.6
21 | TTCCGATT | 1.75
22 | CCACGGCC | 1.7

Row | Sequence | relative CpG methylation activity
23 | CTACGGGC | 1.75
24 | TTACGATC | 2.01
25 | CAACGGCA | 1.74
26 | TCTCGAGC | 1.53
27 | ATACGGGT | 1.73
28 | GTCCGATC | 1.77
29 | CTACGAGA | 1.96
30 | GTTCGGCT | 1.75
31 | CCGCGGTC | 1.43
32 | CATCGAAC | 1.6
33 | GTTCGATC | 1.3
34 | GTACGGCG | 2.05
35 | GTACGGGT | 1.85
36 | GCTCGATG | 1
37 | GGCCGGGT | 0.602
38 | ACCCGGTT | 1.29
39 | ATACGATG | 1.63
40 | CTGCGGCC | 1.22
41 | CCTCGCCA | 1.05
42 | GTGCGGGT | 1.3
43 | GTCCGTAT | 0.661
44 | AACCGTCC | 0.606

Row | Sequence | relative CpG methylation activity
45 | CTTCGGCT | 1.9
46 | CGACGGCA | 1.82
47 | CTACGACT | 1.92
48 | GTTCGGGT | 1.37
49 | TATCGGAA | 0.708
50 | TCTCGGTT | 0.917
51 | CCCCGGCA | 1.72
52 | AAACGGCA | 1.91
53 | GCCCGGCT | 1.4
54 | TTCCGGCG | 2.04
55 | GTACGTAC | 1.42
56 | CCTCGGCC | 1.66
57 | ATACGATT | 1.74
58 | TTACGAGC | 2.09
59 | CTGCGGAA | 0.922
60 | ATTCGCAG | 0.453
61 | ATGCGGCT | 1.55
62 | CAACGTCA | 1.15
63 | GCACGCTA | 0.861
64 | ATACGATC | 2.12
65 | AAGCGTGC | 0.448
66 | GAACGGCA | 1.84

Row | Sequence | relative CpG methylation activity
67 | TTTCGGCT | 2.04
68 | CTCCGGCC | 1.94
69 | TTACGAAC | 1.96
70 | AATCGGCC | 1.88
71 | GAGCGTAT | 0.648
72 | TTACGGTC | 2.02
73 | CAACGGCC | 1.93
74 | ATTCGAAC | 1.69
75 | CCCCGGCG | 1.95
76 | CTGCGCCA | 1.17
77 | TTCCGGGC | 1.7
78 | ACTCGGCG | 1.6
79 | ATCCGAAC | 1.63
80 | AAACGGCG | 1.68
81 | ATCCGGCC | 1.48
82 | CAGCGCTG | 0.635
83 | GTACGCTC | 1.53
84 | ACACGGCT | 1.89
85 | ATACGAAT | 1.64
86 | TCTCGAGA | 1.96
87 | CGGCGCTA | 0.358
